Assay results: ChEMBL document CHEMBL3988442, “University of Dundee, Small-Polar-MMV Screening Library” (2021)
For some of these results: Entries with a potency or affinity are not part of this list.

Assays:
Design in all cases: scale not given: direction of the effect not stated beside the values
[1] = molecular target: Protein translocase subunit SecA (Escherichia coli (strain K12)) (UniProt P10408); assay: Assay to Identify E. coli SecA ATPase Inhibitors; type: functional; conditions: 30 µM
[2] = molecular target: T1, Ubiquitin-activating enzyme e1, putative (Leishmania donovani (strain BPK282A1)) (UniProt E9BSI1); assay: Leishmania donovani Ubiquitin Activating Enzyme (LdE1); type: functional; conditions: 30 µM
T1 sequence (whole entry): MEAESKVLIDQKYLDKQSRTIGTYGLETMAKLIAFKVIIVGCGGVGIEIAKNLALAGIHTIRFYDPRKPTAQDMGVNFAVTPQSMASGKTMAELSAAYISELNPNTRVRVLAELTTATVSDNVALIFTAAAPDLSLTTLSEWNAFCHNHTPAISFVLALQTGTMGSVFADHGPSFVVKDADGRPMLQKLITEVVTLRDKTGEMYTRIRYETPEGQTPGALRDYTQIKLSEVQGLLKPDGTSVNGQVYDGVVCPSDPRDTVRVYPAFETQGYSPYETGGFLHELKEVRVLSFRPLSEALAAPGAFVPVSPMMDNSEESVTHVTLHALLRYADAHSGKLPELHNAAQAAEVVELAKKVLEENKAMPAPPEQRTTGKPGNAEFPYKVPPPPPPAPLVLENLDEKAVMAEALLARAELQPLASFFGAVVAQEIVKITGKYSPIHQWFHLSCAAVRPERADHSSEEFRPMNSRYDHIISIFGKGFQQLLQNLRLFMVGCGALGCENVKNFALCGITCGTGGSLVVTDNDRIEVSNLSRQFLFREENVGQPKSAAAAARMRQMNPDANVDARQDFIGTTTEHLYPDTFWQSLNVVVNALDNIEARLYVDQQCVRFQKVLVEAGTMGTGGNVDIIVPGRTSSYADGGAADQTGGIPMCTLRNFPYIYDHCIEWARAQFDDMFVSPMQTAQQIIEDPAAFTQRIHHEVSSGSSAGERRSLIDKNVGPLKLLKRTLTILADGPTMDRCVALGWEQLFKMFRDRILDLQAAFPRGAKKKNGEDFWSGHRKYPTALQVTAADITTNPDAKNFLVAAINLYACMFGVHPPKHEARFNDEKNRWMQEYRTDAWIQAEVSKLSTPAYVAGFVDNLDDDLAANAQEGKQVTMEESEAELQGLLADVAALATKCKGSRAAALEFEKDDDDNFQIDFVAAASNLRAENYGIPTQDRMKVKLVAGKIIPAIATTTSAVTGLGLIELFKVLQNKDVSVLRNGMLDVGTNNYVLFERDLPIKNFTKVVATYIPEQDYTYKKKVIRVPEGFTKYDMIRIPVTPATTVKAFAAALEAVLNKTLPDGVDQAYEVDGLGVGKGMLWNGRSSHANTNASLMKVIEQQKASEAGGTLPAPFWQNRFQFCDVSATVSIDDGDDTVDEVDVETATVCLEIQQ

[3] = molecular target: AMP-activated protein kinase, AMPK (Homo sapiens) (UniProt P54646+O43741+P54619+Q9UGJ0+Q9Y478+Q13131+Q9UGI9); assay: AMP-dependent Kinase enzyme assay. An in vitro enzyme assay that detects ADP turnover that is directly proportional to AMPK activity. This uses naive AMPK that is activated during the assay with MK-8722; type: functional; conditions: 30 µM
[4] = molecular target: Sialic acid-binding Ig-like lectin 9 (Homo sapiens) (UniProt Q9Y336); assay: Hs-Siglec9 ALPHAscreen SOP 20170721; conditions: 10 µM
[5] = system: Trypanosoma cruzi; assay: Trypanosoma cruzi phosphomannomutase and mannose-1-phosphate guanylyltransferase assay; type: functional; conditions: 10 µM
[6] = molecular target: T2, Arginase-2, mitochondrial (Homo sapiens) (UniProt P78540); assay: in vitro enzyme assay to detect the production of urea directly proportional to the activity of Arginase II; type: functional; conditions: 33.3 µM; note: in the data most compounds retested in dose-response had high values
T2 sequence (whole entry): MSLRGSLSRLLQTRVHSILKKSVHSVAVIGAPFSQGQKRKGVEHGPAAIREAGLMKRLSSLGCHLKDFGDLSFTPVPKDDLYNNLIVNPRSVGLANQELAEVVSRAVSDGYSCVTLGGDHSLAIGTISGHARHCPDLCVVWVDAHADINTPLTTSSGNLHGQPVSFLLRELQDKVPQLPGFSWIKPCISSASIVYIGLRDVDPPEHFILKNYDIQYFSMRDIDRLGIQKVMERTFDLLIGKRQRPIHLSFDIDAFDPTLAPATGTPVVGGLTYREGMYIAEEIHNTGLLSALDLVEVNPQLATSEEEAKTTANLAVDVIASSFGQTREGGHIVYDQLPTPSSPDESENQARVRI

[7] = molecular target: T3, Proteasome subunit beta (Trypanosoma cruzi) (UniProt O96673); assay: Trypanosoma cruzi proteasome chymotrypsin-like activity (TcProtChymo) assay.; note: in the data most compounds retested in dose-response had high values; type: functional; conditions: 9.37 µM
T3 sequence (whole entry): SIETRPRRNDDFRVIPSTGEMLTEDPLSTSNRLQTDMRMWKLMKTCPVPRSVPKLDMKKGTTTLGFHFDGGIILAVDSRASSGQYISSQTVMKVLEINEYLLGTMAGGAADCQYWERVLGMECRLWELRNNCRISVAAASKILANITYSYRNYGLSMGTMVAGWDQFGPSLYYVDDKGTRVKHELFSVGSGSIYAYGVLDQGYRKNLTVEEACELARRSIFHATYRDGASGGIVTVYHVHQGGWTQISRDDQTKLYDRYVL

[8] = species on record: Homo sapiens; assay: To identify inhibition of the IFN signalling (Jak-Stat) pathway via expression of an eGFP reporter gene under the control of an IFN-stimulated response element (ISRE) containing MxA promoter.; type: functional; conditions: 30 µM
[9] = molecular target: T4, Tyrosyl-tRNA synthetase, putative (Trypanosoma cruzi (strain CL Brener)) (UniProt Q4DSP6); assay: Trypanosoma cruzi tyrosyl tRNA synthetase (TcYRS) _High Tyrosine SOP; type: functional; conditions: 30 µM; note: in the data most compounds retested in dose-response had high values
T4 sequence (whole entry): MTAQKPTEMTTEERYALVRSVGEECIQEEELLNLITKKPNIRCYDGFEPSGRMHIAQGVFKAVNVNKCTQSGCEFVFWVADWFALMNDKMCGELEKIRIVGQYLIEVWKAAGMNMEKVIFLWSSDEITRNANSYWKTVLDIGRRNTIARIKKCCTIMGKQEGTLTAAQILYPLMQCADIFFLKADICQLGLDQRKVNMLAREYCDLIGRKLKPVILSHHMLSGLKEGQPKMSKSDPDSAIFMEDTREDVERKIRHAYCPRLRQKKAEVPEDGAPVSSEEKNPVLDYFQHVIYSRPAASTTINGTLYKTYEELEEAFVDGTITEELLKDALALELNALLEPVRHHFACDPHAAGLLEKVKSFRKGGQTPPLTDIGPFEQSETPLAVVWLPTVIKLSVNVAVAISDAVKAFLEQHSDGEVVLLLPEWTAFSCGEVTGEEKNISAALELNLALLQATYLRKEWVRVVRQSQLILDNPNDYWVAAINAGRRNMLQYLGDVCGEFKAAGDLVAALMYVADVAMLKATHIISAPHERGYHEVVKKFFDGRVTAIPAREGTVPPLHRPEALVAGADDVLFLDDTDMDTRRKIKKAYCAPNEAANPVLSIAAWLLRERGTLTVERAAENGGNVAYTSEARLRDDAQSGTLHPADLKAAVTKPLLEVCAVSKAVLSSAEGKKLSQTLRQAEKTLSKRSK

[10] = molecular target: T4, Tyrosyl-tRNA synthetase, putative (Trypanosoma cruzi (strain CL Brener)); assay: Trypanosoma cruzi tyrosyl tRNA synthetase (TcYRS) SOP; type: functional; conditions: 30 µM
[11] = molecular target: Chromo domain-containing protein 1 (Saccharomyces cerevisiae (strain ATCC 204508 / S288c) (Baker's yeast)) (UniProt P32657); assay: ScCHD-1 Enzyme Inhibition Assay; type: functional; conditions: 30 µM; note: in the data most compounds retested in dose-response had high values
Chain of Chromo domain-containing protein 1 (Saccharomyces cerevisiae (strain ATCC 204508 / S288c) (Baker's yeast)) (P32657 whole entry, the tested form may be a part): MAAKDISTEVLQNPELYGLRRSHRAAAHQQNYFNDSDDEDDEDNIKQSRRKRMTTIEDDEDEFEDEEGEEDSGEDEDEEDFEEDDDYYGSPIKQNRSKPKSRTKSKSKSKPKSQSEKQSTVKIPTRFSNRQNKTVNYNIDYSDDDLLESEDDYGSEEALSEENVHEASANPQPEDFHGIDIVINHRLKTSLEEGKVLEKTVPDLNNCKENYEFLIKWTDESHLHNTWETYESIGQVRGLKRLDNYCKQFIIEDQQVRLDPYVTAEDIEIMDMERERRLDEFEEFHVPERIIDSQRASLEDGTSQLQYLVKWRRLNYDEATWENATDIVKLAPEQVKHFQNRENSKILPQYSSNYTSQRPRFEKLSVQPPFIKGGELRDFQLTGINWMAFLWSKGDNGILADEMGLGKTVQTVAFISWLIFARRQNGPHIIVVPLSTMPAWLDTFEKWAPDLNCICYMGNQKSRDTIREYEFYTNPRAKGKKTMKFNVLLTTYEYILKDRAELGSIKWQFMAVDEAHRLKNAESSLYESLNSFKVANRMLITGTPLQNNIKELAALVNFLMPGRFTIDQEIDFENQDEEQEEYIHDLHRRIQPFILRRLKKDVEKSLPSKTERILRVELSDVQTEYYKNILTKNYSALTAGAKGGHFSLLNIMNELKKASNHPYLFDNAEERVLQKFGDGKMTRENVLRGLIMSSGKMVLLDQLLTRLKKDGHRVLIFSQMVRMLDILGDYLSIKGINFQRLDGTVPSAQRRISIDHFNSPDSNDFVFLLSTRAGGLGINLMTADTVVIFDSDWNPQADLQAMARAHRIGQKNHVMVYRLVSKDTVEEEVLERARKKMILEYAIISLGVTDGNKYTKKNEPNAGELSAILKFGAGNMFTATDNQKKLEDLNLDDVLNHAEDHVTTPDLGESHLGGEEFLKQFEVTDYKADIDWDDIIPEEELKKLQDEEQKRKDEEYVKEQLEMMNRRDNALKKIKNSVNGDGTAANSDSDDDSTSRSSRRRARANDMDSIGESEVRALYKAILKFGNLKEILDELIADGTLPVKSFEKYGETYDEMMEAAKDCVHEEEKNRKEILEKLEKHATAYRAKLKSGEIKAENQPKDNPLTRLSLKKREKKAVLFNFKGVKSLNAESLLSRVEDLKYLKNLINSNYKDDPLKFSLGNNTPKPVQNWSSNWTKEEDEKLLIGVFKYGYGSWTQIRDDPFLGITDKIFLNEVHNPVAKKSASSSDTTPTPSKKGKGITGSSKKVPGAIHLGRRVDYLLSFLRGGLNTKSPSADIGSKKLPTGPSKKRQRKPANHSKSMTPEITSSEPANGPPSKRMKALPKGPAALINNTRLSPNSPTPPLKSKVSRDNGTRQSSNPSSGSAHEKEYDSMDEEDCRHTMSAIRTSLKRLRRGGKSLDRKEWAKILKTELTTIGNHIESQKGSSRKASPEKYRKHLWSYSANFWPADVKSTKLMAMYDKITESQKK

Chain of Protein translocase subunit SecA (Escherichia coli (strain K12)) (P10408 whole entry): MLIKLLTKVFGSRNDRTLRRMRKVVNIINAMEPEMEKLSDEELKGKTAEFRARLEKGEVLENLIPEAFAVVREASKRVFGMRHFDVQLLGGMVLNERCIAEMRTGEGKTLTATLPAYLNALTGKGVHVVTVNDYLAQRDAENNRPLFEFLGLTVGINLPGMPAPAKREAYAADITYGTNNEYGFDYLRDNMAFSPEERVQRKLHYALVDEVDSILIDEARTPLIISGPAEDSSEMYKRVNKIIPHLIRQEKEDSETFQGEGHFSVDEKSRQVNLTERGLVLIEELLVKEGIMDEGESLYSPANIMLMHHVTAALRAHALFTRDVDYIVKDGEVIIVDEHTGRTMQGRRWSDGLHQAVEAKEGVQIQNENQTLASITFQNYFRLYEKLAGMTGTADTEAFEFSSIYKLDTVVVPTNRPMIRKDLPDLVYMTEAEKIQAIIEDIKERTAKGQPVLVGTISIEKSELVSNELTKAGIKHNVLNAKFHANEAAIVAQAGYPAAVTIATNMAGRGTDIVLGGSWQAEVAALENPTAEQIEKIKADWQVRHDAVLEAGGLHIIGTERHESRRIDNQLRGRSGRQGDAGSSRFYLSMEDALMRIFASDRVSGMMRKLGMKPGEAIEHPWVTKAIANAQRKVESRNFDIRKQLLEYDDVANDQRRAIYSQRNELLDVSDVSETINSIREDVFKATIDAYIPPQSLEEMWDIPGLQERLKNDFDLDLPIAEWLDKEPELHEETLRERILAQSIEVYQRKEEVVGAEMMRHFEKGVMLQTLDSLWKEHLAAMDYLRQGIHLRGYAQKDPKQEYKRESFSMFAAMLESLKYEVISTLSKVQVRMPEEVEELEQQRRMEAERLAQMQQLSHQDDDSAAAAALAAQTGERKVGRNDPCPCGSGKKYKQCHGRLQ
Chain of Sialic acid-binding Ig-like lectin 9 (Homo sapiens) (Q9Y336 whole entry): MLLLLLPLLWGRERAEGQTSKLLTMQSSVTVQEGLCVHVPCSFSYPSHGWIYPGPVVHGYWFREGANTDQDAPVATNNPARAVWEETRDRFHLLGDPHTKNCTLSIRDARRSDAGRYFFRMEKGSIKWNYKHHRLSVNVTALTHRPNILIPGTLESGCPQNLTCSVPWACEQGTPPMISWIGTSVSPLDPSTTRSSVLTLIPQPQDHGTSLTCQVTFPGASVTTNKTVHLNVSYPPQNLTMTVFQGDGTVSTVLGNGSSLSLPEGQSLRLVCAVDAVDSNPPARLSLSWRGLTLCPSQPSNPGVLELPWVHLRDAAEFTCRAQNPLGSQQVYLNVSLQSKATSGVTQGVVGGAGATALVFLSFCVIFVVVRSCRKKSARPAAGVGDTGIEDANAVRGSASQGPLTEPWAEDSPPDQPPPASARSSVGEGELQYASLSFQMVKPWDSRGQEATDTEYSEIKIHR

| SMILES | Percent Effect [1] | Percent Effect [2] | Percent Effect [3] | Percent Effect [4] | Percent Effect [5] | Percent Effect [6] | Percent Effect [7] | Percent Effect [8] | Percent Effect [9] | Percent Effect [10] | Percent Effect [11] |
| --- | --- | --- | --- | --- | --- | --- | --- | --- | --- | --- | --- |
| Cc1cc(C)cc(C2(C(=O)NC(C)Cn3ccnc3)CC2)c1 (stereo unspecified) | -2.27% | 25.3% | -10.3% | 0.0554% | 3.31% | -4.56% | 14.3% | -5.91% | 8.37% | 24.1% | -10.8% |
| COC(C(=O)N1CCCN(Cc2cscn2)CC1)c1ccccc1 (stereo unspecified) | -0.131% | 21.1% | -3.46% | -3.88% | 4.89% | -5.36% | 23.2% | 6.84% | 5.39% | 24.4% | -9.91% |
| CCn1c(N)nc2cc(C(=O)NCCc3sccc3C)cnc21 | -4.71% | -2.74% | 1.2% | 24.5% | 5.29% | -2.73% | 28.6% | 8.68% | 3.23% | 20% | -6.44% |
| Cc1cc(C)n(CC2CCCN2C(=O)c2ccc3c(c2)nnn3C)n1 (stereo unspecified) | -3.73% | 8.22% | -3.73% | -4.94% | -2.94% | 7.27% | 14.9% | -9.03% | 3.23% | 7.5% | -4.89% |
| NC(=O)c1cc(C2CCCN(C(=O)CCc3cscn3)C2)n[nH]1 (stereo unspecified) | -1.95% | 0% | 9.04% | 3.83% | 1.69% | -0.356% | 1.86% | 8.48% | 2.91% | 2.44% | -5.18% |
| COc1c(CNCc2cccc(Cn3ccnc3)c2)c(C)nn1C | -5.63% | 21.6% | -15% | 13.9% | 5.38% | -11.2% | 10.3% | 37.8% | 4.43% | 18.5% | -10% |
| COc1cccc(CCNC(=O)CN2CCCC2c2noc(C)n2)c1 (stereo unspecified) | -2.79% | 8.11% | 1.21% | -0.359% | -5.48% | 7.21% | 2.51% | 20.8% | 7.92% | 11% | -1.21% |
| CCc1c(C)nc2cc(C3CCN(Cc4ccccc4F)C3)nn2c1O (stereo unspecified) | 0.76% | -14.9% | -7.43% | -10.9% | -2.77% | 2.09% | 20.9% | 17% | 4.3% | 9.09% | -7.83% |
| Cc1ccc(CNC(=O)CN2C=Nc3ccccc3S2(=O)=O)s1 | -3.17% | 21.1% | -5.67% | -1.55% | 6.07% | -0.36% | 3.98% | 9.85% | 10.3% | 23.5% | -6.54% |
| Cc1cccc(S(=O)(=O)NCC(C)N2CCN(C)CC2)c1Cl (stereo unspecified) | -5.19% | 2.6% | -2.53% | -0.382% | -0.492% | -2.76% | 2.83% | 7.45% | 0% | 3.7% | 0.187% |
| CC(NC(=O)NCCCOC1CCCCC1)c1nncn1C (stereo unspecified) | -0.354% | 2.7% | -2.09% | 21.6% | 4.18% | -1.29% | 16.2% | 5.68% | 3.96% | 25.6% | -7.07% |
